Among the data in ChEMBL document CHEMBL1961873, “Compounds: GSK PKIS; Assays: Nanosyn kinase panel” (2012) are inhibition values, retold here.

In assay [1] the target is Mitogen-activated protein kinase 3 (Homo sapiens) (UniProt P27361). Particulars: at 1 µM.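 Further: values are mean percent inhibition of MAPK3.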
Assay [2] deals with SRSF protein kinase 3 (Homo sapiens) (UniProt Q9UPE1). Particulars: at 0.1 µM.
For assay [3] the target is unchanged. Conditions: at 1 µM.
Assay [4] addresses Mitogen-activated protein kinase 14 (Homo sapiens) (UniProt Q16539). Particulars: at 0.1 µM.
Assay [5] has the same target. Conditions: at 1 µM.
In assay [6] the target is Mitogen-activated protein kinase 11 (Homo sapiens) (UniProt Q15759). Particulars: at 0.1 µM.
For assay [7] the target is unchanged. Particulars: at 1 µM.
In assay [8] the target is T1, Mitogen-activated protein kinase 13 (Homo sapiens) (UniProt O15264).
T1 sequence (whole entry): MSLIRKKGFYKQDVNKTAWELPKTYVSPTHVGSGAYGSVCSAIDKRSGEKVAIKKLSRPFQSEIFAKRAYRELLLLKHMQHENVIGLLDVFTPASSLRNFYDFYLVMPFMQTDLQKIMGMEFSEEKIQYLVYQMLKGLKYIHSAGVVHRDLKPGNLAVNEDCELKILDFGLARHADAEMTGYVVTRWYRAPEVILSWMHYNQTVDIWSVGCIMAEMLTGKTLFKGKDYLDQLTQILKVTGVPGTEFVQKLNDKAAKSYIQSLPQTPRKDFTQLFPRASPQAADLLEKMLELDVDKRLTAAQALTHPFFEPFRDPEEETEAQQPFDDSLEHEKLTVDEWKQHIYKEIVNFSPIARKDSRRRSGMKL
Particulars: at 0.1 µM.

Assay [9] has as its target T1, Mitogen-activated protein kinase 13 (Homo sapiens). Conditions: at 1 µM.
The target in assay [10] is T2, Mitogen-activated protein kinase 12 (Homo sapiens) (UniProt P53778).
T2 sequence (whole entry): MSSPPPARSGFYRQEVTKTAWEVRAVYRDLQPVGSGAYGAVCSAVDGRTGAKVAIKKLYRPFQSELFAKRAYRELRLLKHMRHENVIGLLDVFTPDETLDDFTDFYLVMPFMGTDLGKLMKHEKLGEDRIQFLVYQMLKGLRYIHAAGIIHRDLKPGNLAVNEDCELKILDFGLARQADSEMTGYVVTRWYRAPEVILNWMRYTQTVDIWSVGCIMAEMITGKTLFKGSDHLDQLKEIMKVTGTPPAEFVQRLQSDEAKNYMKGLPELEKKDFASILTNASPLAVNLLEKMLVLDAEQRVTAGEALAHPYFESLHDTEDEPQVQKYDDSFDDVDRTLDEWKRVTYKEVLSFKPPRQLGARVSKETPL
Particulars: at 0.1 µM.

The structures appear in SMILES notation. “And” between values parts separate entries of the source, which are not always exact repeats. Equal values may be shown once.

Sequence of Mitogen-activated protein kinase 11 (Homo sapiens) (Q15759 whole entry): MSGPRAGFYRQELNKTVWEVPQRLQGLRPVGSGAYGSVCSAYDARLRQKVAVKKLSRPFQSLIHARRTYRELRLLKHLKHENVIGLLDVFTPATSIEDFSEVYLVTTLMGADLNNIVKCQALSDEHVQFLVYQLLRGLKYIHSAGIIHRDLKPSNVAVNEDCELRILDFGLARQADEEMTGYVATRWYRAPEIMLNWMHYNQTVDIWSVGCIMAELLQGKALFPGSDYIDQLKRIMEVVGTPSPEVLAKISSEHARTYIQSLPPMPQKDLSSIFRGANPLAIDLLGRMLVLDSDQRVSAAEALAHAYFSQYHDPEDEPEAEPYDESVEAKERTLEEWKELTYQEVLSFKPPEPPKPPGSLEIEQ
Sequence of Mitogen-activated protein kinase 3 (Homo sapiens) (P27361 whole entry): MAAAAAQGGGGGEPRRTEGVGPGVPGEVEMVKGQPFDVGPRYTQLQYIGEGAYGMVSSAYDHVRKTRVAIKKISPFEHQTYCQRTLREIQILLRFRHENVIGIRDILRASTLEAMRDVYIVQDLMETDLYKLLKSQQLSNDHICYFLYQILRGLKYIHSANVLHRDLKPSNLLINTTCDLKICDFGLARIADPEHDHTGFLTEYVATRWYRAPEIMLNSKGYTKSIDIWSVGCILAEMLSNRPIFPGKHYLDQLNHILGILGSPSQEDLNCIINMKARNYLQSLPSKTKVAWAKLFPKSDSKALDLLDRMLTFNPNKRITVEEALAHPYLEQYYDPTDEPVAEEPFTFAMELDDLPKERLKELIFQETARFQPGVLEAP
Sequence of Mitogen-activated protein kinase 14 (Homo sapiens) (Q16539 whole entry): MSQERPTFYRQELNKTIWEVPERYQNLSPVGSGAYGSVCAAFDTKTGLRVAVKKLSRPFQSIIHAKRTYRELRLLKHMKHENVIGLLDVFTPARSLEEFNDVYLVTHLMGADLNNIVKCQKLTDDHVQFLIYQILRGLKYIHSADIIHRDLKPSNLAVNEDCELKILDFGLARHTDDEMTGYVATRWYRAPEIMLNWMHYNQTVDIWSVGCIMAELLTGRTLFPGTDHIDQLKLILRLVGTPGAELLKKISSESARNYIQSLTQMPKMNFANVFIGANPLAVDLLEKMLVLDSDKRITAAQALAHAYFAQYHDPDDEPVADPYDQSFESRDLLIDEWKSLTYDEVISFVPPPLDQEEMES
Sequence of SRSF protein kinase 3 (Homo sapiens) (Q9UPE1 whole entry): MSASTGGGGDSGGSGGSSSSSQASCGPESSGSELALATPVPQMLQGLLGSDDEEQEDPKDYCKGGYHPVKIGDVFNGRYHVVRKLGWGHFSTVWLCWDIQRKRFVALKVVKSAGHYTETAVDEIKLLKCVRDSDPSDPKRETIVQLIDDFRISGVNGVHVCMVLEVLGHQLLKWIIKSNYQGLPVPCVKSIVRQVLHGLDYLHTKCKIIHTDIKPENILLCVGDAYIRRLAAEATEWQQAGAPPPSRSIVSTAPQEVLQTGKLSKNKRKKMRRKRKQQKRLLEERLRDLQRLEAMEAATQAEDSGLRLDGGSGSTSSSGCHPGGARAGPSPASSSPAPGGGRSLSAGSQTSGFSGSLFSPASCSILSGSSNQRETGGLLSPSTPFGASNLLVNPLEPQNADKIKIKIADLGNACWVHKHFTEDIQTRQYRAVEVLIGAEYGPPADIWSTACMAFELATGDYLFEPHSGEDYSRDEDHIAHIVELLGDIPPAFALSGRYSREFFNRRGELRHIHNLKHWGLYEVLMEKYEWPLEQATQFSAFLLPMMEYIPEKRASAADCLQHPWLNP

In the case of `Nc1nonc1-c1nc2cnccc2n1C1CC1`, the inhibition in assay [1] was 4.99% and 3.59%; in assay [2] it was -0.3% and -0.76%; in assay [3], -1.03% and 0.65%; in assay [4], 9.91% and 3.52%; in [5] it was 9.15% and 7.62%; in assay [6], 3.95% and 1.62%. Further, the inhibition in assay [7] is 6.89% and 0.76%; in assay [8], 3.43% and 4.51%; in assay [9] it was 6.86% and 5.08%; in [10], 3.64% and 2.61%.

Take `NC(=O)c1ccc2c(-c3ccnc(NCCCO)n3)c(-c3ccc(F)cc3)nn2c1`: the inhibition came to 8.87% in assay [1]; 1.36% in assay [2]; 1.23% in assay [3]; 74.9% in [4]; 86.4% in [5]; 49.5% in [6]. Further, the inhibition came out at 68.7% in assay [7], 1.5% in [8], 6.27% in [9] and 2.09% in [10].

For `NS(=O)(=O)c1ccc(N/N=C2\C(=O)Nc3ccc(C(=O)NCc4ccncc4)cc32)cc1`, the inhibition in assay [1] was 26.3%; in assay [2], -1.39%; in assay [3], 2.17%; in assay [4] it was 6.35%; in assay [5] it was 6.05%; in assay [6] it was 4.53%. Further, the inhibition in assay [7] is 9.75%; in assay [8], 1.65%; in assay [9], 4.79%; in assay [10], -1.11%.

As to `O=C(O[C@H]1CN[C@H](C#Cc2cc3ncnc(Nc4ccc(OCc5cccc(F)c5)c(Cl)c4)c3s2)C1)N1CCOCC1`, the inhibition is 5.48% in assay [1]; -1.6% in [2]; -1.95% in [3]; 3.55% in [4]; 7.34% in assay [5]; 5.95% in [6]. Further, the inhibition turned out to be 5.11% in [7], 1.84% in [8], 6.02% in assay [9] and 3.76% in [10].

With `COc1ccc(-c2nn3ncccc3c2-c2ccnc(Nc3ccc(F)c(F)c3)n2)cc1`, the inhibition in [1] was 6.78%; in assay [2] it was -0.12%; in assay [3], 3.15%; in [4] it was 33%; in assay [5] it was 81%; in [6], 11.9%. In addition, the inhibition was determined as 50.9% in assay [7], 0.5% in assay [8], 3.31% in [9] and 4.66% in assay [10].

Turning to `N#Cc1ccc2c(-c3ccnc(NC4CC4)n3)c(-c3ccc(F)cc3)nn2c1`, the inhibition in [1] was 1.27%; in assay [2], -2.45%; in assay [3], -1.38%; in assay [4], 75.4%; in assay [5], 84.2%; in assay [6], 44.5%. Besides, the inhibition in assay [7] amounted to 74.8%; in assay [8], 1.17%; in assay [9], 0.18%; in [10] it was 1%.

For the molecule `COc1cc(N2CCN(C(C)C)CC2)ccc1Nc1nc(Nc2cccc3ncccc23)c2cc[nH]c2n1`, the inhibition in assay [1] was 0.21%; in assay [2], -0.27%; in assay [3], 1.83%; in assay [4], 1.44%; in [5], 2.03%; in assay [6], -0.29%. Moreover, the inhibition in assay [7] is 0.54%; in assay [8], -1.75%; in [9], -2.15%; in assay [10], -0.18%.

Take `CN1CCN(Cc2ccc(-c3cc4ncnc(Nc5ccc(OCc6cccc(F)c6)c(Cl)c5)c4s3)o2)CC1`: the inhibition was 4.3% and 6.64% in assay [1]; -2.01% and -2.56% in assay [2]; -1.87% and -0.88% in assay [3]; 11.4% and 3.49% in assay [4]; 11.9% and 8.59% in [5]; 7.76% and 7.78% in assay [6]. The inhibition was 11.5% and 9.04% in assay [7]; 2.21% and 1.13% in assay [8]; 1.76% and 5.79% in assay [9]; 1.79% and 3.59% in assay [10].

`CC1(C)CC(n2cnc(-c3ccc(F)cc3)c2-c2ccnc(N)n2)CC(C)(C)N1`: the inhibition is 1.92% in [1]; -0.06% in assay [2]; -1.33% in assay [3]; 64.5% in [4]; 77.6% in assay [5]; 13.6% in [6]. Moreover, the inhibition in assay [7] was 55.7%; in assay [8], 1.83%; in assay [9], 1.42%; in assay [10], 0.38%.

For `Cc1cc(O)cc(C)c1/C=C/c1cncc(C(N)=O)c1`, the inhibition in assay [1] turned out to be 2.77%; in assay [2], 1.7%; in assay [3] it was 1.04%; in [4], 4.9%; in [5], 6.5%; in [6], 0.52%. For the same molecule, the inhibition worked out at 0.8% in assay [7], 2.3% in [8], 1.36% in assay [9] and 1.1% in [10].

Consider `CN1CCC(n2cnc(-c3ccc(F)cc3)c2-c2ccnc(NCCO)n2)CC1`, for which the inhibition in assay [1] was 6.51%; in assay [2] it was -0.9%; in assay [3], 1.7%; in assay [4], 66.3%; in assay [5], 86.3%; in [6], 12.9%. Moreover, the inhibition in [7] is 52.5%; in [8], 2.89%; in [9] it was 4.31%; in assay [10], 3.94%.

In the case of `Cc1nnc(-c2cccc(-c3ccc(C(=O)NCC4CC4)cc3)c2)o1`, the inhibition in assay [1] was 6.64%; in assay [2], -1.05%; in assay [3], -0.94%; in [4], 4.85%; in assay [5], 12.2%; in assay [6], 3.66%. In addition, the inhibition in [7] is 7.35%; in assay [8], 3.76%; in [9], 3.54%; in assay [10], 4.5%.

For the molecule `Cn1c(-c2nonc2N)nc2cnccc21`, the inhibition was 3.9% in [1]; -1.11% in [2]; -2.32% in assay [3]; 3.4% in assay [4]; 6.34% in [5]; 3.09% in assay [6]. Besides, the inhibition in assay [7] is 0.59%; in assay [8], 2.23%; in assay [9], 2.42%; in [10], 2.62%.

Regarding `Nc1ncnc2occ(-c3ccc(NC(=O)Nc4cc(C(F)(F)F)ccc4F)cc3)c12`, the inhibition was 2.88% and -1.29% in assay [1]; 9.33% and 10.1% in [2]; 49.1% and 43.5% in [3]; 8.71% and -2.42% in assay [4]; 36.6% and 20.3% in assay [5]; 6.21% and 3.71% in assay [6]. Moreover, the inhibition is 39% and 32.9% in assay [7]; 5.66% and 0.72% in [8]; 29.3% and 17.7% in [9]; 15% and 4.47% in [10].

Take `c1ccc(-c2n[nH]cc2-c2ccnc(-c3ccc(OCCn4ccnc4)cc3)c2)nc1`: the inhibition in [1] is 1.75%; in assay [2] it was -3.24%; in assay [3], -1.72%; in assay [4], 9.4%; in [5], 36.8%; in [6], 1.39%. For the same molecule, the inhibition was 9.38% in [7], 0.51% in assay [8], 0.99% in assay [9] and 1.96% in assay [10].

A word on the inhibition: it is the drop in the measured response relative to a control, in per cent.
